Calls of active or inactive are those of the source. How the source made its calls: active means hit-call score of the fitted dose curve at least 0.9, where 1 is the maximum; inactive means score below 0.9.
How the values were obtained:
[1] = read-out: Monocyte Chemoattractant Protein-1 (MCP1), CCL2 (gene 6347); test: BSK_LPS_MCP1: BioMAP Diversity Plus: LPS Assay for Monocyte Chemoattractant Protein-1 (MCP1) Biomarker Activity (AID 2283081); details: primary human HUVEC with PBMC; actives raise or lower the signal
Method in brief: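 ELISA read-out of MCP-1 after 24 h chemical dosing of a human umbilical vein endothelial cell/peripheral blood mononuclear cell co-culture stimulated with LPS. Gain or loss of signal fitted relative to DMSO controls.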

[2] = BSK_LPS_PGE2: BioMAP Diversity Plus: LPS Assay for Prostaglandin E2 (PGE2) Biomarker Activity (AID 2283082); details: primary human HUVEC with PBMC; actives raise or lower the signal;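 on AC50: secreted prostaglandin E2 measured by ELISA in LPS-stimulated co-culture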
Method in brief: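 PGE2 release measured by ELISA in an LPS-activated co-culture of human umbilical vein endothelial cells and peripheral blood mononuclear cells, read at 24 h post-dosing. DMSO served as baseline for bidirectional curve fitting.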

[3] = read-out: Tissue Factor, F3 (gene 2152); test: BSK_LPS_TissueFactor: BioMAP Diversity Plus: LPS Assay for Tissue Factor Biomarker Activity (AID 2283084); details: primary human HUVEC with PBMC; actives raise or lower the signal
Method in brief: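 HUVEC/PBMC co-culture, LPS-activated; CD142 ELISA read 24 h post-dose; bidirectional curve fit vs DMSO negative control.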

[4] = read-out: Tumor necrosis factor (Homo sapiens) (UniProt P01375); test: BSK_LPS_TNFa: BioMAP Diversity Plus: LPS Assay for Tumour Necrosis Factor alpha (TNFa) Biomarker Activity (AID 2283085); details: primary human HUVEC with PBMC; actives raise or lower the signal
Method in brief: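 TNFa was quantified by ELISA in LPS-activated co-cultures of human endothelial cells and PBMC, 24 h post-dosing. Both increases and decreases versus DMSO were fitted.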

[5] = read-out: Vascular cell adhesion molecule 1 (VCAM1), VCAM1 (gene 7412); test: BSK_LPS_VCAM1: BioMAP Diversity Plus: LPS Assay for Vascular cell adhesion molecule 1 (VCAM1) Biomarker Activity (AID 2283086); details: primary human HUVEC with PBMC; actives raise or lower the signal
Method in brief: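 VCAM-1 quantified by ELISA in an LPS-activated co-culture of human endothelial cells and peripheral blood mononuclear cells, read 24 h post-treatment. Fitted in both directions versus DMSO; parallel SRB staining flags overt cytotoxicity.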

CD40, CD40 (gene 958) = test: BSK_SAg_CD40: BioMAP Diversity Plus: SAg Assay for CD40 Biomarker Activity (AID 2283088); details: primary human HUVEC with PBMC; actives raise or lower the signal
Method in brief: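 HUVEC/PBMC co-culture, 24 h post-dose; CD40 by ELISA, fluorescence intensity; bidirectional fit vs DMSO negative control.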

CD69, CD69 (gene 969) = test: BSK_SAg_CD69: BioMAP Diversity Plus: SAg Assay for CD69 Biomarker Activity (AID 2283089); details: primary human HUVEC with PBMC; actives raise or lower the signal;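 on AC50: cell surface CD69 protein quantified by ELISA with fluorescence detection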
Method in brief: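 Values derive from bidirectional fitting relative to DMSO vehicle. Cells: umbilical vein endothelium plus peripheral blood mononuclear cells, treated 24 h before fluorescent ELISA for CD69.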

[6] = read-out: Monocyte Chemoattractant Protein-1 (MCP1), CCL2 (gene 6347); test: BSK_SAg_MCP1: BioMAP Diversity Plus: SAg Assay for Monocyte Chemoattractant Protein-1 (MCP1) Biomarker Activity (AID 2283090); details: primary human HUVEC with PBMC; actives raise or lower the signal
Method in brief: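 Values derive from bidirectional fitting of ELISA-measured MCP1 against DMSO controls. Readings were taken 24 h after dosing human vascular endothelial cells co-cultured with peripheral blood mononuclear cells under superantigen stimulation.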

[7] = read-out: E-selectin (Homo sapiens) (UniProt P16581); test: BSK_SAg_Eselectin: BioMAP Diversity Plus: SAg Assay for Eselectin Biomarker Activity (AID 2283091); details: primary human HUVEC with PBMC; actives raise or lower the signal
Method in brief: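 E-selectin ELISA readout at 24 h post-dosing in human umbilical vein endothelial cell/PBMC co-culture; gain or loss of signal fitted relative to DMSO baseline.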

[8] = read-out: Monokine induced gamma interferon (MIG), CXCL9 (gene 4283); test: BSK_SAg_MIG: BioMAP Diversity Plus: SAg Assay for Monokine induced gamma interferon (MIG) Biomarker Activity (AID 2283092); details: primary human HUVEC with PBMC; actives raise or lower the signal
Method in brief: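 Values reflect bidirectional fitting of ELISA-measured MIG against DMSO vehicle, taken 24 h after dosing of a co-culture of human umbilical vein endothelial cells and peripheral blood mononuclear cells.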

[9] = BSK_SAg_PBMCCytotoxicity: PBMC Cytotoxicity Assessment in the BioMAP Diversity Plus: SAg Assay (AID 2283093); details: primary human HUVEC with PBMC;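 further: PBMC viability measured as Alamar Blue reduction fluorescence at 546/580 nm; fitted both ways against DMSO so a hit may be loss or gain of signal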;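 on AC50: PBMC superantigen activated with SEB plus TSST-1 one hour after compound addition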
Method in brief: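 Alamar Blue reduction (6 h, 546/580 nm) reports PBMC cytotoxicity after 90 h superantigen activation (SEB, TSST-1; 20 ng/mL final each) with 1 h compound pre-treatment. Gain or loss of signal fitted versus DMSO.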

[10] = read-out: Interleukin-8 (IL8), CXCL8 (gene 3576); test: BSK_SAg_IL8: BioMAP Diversity Plus: SAg Assay for Interleukin-8 (IL8) Biomarker Activity (AID 2283094); details: primary human HUVEC with PBMC; actives raise or lower the signal
Method in brief: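 ELISA readout of IL-8 from a superantigen-activated endothelial/PBMC primary human co-culture, taken 24 h post-dosing and fitted in both directions against DMSO; parallel SRB total-protein staining flags overt cytotoxicity.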

[11] = BSK_SAg_Proliferation: Cell Proliferation Assessment in the BioMAP Diversity Plus: SAg Assay (AID 2283095); details: primary human HUVEC with PBMC;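 further: relative cell number as total protein by SRB absorbance in sub-confluent culture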
Method in brief: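 Relative cell number in the endothelial cell/PBMC co-culture was quantified at 96 h by SRB staining (0.1% SRB, 10% TCA fixation, read at 560 nm). Curves were fitted in both directions relative to DMSO baseline.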

[12] = BSK_SAg_SRB: Viability Assessment in the BioMAP Diversity Plus: SAg Assay (AID 2283096); details: primary human HUVEC with PBMC;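 further: cells read one day after compound addition; hits may be either gain or loss of signal compared with DMSO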
Method in brief: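 This overt-cytotoxicity endpoint quantifies protein in human endothelial/PBMC co-cultures at 24 h using SRB absorbance (560 nm) after trichloroacetic acid fixation. Values reflect signal change from the DMSO negative control, fitted bidirectionally.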

[13] = read-out: Macrophage colony-stimulating factor (MCSF), CSF1 (gene 1435); test: BSK_LPS_MCSF: BioMAP Diversity Plus: LPS Assay for Macrophage colony-stimulating factor (MCSF) Biomarker Activity (AID 2283083); details: primary human HUVEC with PBMC; actives raise or lower the signal
Method in brief: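 HUVEC + PBMC co-culture (human primary), 24 h post-dose; M-CSF by ELISA; gain/loss of signal fitted bidirectionally vs DMSO baseline.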

CD38, CD38 (gene 952) = test: BSK_SAg_CD38: BioMAP Diversity Plus: SAg Assay for CD38 Biomarker Activity (AID 2283087); details: primary human HUVEC with PBMC; actives raise or lower the signal
Method in brief: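 CD38 quantified by ELISA (fluorescence) in a superantigen-activated endothelial cell–PBMC co-culture at 24 h post-dose. Activity fitted in both directions relative to DMSO; parallel SRB and Alamar Blue cytotoxicity read-outs.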

Measured: AC50

Sequence of E-selectin (Homo sapiens) (P16581 whole entry, looked up): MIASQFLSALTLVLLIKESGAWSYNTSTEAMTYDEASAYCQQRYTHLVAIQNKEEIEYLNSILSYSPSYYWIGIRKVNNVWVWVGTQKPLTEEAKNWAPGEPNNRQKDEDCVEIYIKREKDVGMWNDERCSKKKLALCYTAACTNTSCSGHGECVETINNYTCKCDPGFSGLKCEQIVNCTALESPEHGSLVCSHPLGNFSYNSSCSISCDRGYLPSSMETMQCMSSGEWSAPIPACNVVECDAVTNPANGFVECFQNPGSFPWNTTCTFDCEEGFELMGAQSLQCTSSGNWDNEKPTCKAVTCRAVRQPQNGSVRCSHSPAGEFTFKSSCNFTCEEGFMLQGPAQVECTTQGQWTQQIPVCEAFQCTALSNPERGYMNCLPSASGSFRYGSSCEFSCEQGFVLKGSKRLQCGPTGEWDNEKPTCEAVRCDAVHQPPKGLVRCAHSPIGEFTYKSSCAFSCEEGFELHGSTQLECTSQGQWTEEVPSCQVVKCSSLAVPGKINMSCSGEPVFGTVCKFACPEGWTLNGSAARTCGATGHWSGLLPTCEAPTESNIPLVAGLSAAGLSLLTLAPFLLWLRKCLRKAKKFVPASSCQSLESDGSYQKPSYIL
Sequence of Tumor necrosis factor (Homo sapiens) (P01375 whole entry, looked up): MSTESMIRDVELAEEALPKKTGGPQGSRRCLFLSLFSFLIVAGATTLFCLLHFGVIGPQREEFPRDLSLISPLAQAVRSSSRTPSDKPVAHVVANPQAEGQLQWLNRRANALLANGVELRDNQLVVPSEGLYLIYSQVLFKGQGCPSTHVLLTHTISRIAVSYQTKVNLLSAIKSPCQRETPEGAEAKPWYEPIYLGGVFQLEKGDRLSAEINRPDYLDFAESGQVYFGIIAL

CC(=O)Nc1ccccc1O
not listed: [13] | CD38, CD38 (gene 952)
inactive: all other assays above

O=C1CCCCCCCCCCCCCCO1
active: [2] 3.97 µM | [5] 23.5 µM | CD69, CD69 (gene 969) 20 µM | [9] 11.7 µM | [11] 10.3 µM
not listed: [13] | CD38, CD38 (gene 952)
inactive: all other assays above

CC(=O)/C=C/C1=C(C)CCCC1(C)C
not listed: [9]
inactive: all other assays above

Cc1ccc2n[nH]nc2c1
not listed: [13] | CD38, CD38 (gene 952)
inactive: all other assays above

CC[Si](OC(C)=O)(OC(C)=O)OC(C)=O
not listed: [13] | CD38, CD38 (gene 952)
inactive: all other assays above

CCCCCCCCCC=O
active: CD69, CD69 (gene 969) 29.9 µM | [7] 33.6 µM
not listed: [9] | [13] | CD38, CD38 (gene 952)
inactive: all other assays above

O=C(O)c1cn(-c2ccc(F)cc2)c2cc(N3CCNCC3)c(F)cc2c1=O
not listed: [9] | [13]
inactive: all other assays above

Reference: PubChem BioAssay (EPA / NIEHS)
